Calls of active or inactive are those of the source. Rule for the calls: active = hit-call score of the fitted dose curve at least 0.9, where 1 is the maximum; inactive = score below 0.9.
test: CCTE_Harrill_HTTr_Apoptosis_MCF7: CCTE's 6-hour Apoptosis Assessment for the High-Throughput Transcriptomics (HTTr) Platform, in MCF-7 cells cultured in DMEM + 10% fetal bovine serum, Harrill Lab (AID 2284011)
Description: This is a cell-based assay that evaluates apoptosis using high content imaging to evaluate activation of caspase-3/7 using the CellEvent Caspase 3/7 Green detection reagent in 384-well format.One of seven assay components measured from the CCTE_Harrill_HTTr_Apoptosis assay. This was part of a full screening experiment. This is a cell-based assay that evaluates apoptosis in MCF-7 cells cultured in DMEM + 10% fetal bovine serum. High content imaging is used to evaluate activation of caspase-3/7 using the CellEvent Caspase 3/7 Green detection reagent. Measurements are taken at 6 hours after chemical dosing in 384-well format.The assay component endpoint CCTE_Harrill_HTTr_Apoptosis_MCF7 was analyzed with bidirectional fitting relation to DMSO as the negative control and baseline of activity. Using a type of viability reporter, gain-of-signal activity can be used to evaluate activation of caspase-3/7 using the CellEvent Caspase 3/7 Green detection reagent to understand changes in apoptosis. To generalize the intended target to other relatable targets, this assay endpoint is annotated to cell cycle, where the subfamily is apoptosis.
Chemicals were tested in MCF7 cells in an eight point dilution series with a six hour exposure duration.

Row | Compound | outcome
1 | CCOC(=O)/C=C\C(=O)OCC | inactive
2 | COC(=O)C=Cc1ccccc1 | inactive
3 | CC=CC(=O)OCC(C)C | inactive
4 | CC(C)(CO)C(O)C(=O)NCCCO (stereo not given) | inactive
5 | Clc1cc(Cl)c(Cl)c(Cl)c1Cl | inactive
6 | CC(=O)c1ccc(S(=O)(=O)NC(=O)NC2CCCCC2)cc1 | inactive
7 | CCCc1ccc(O)c(OC)c1 | inactive
8 | C=Cc1ccc(OC(C)=O)cc1 | inactive
9 | CC(=O)OCCc1ccccc1 | inactive
10 | O=C(OCc1ccccc1)c1ccc(O)cc1 | inactive
11 | CC(C)(O)Cc1ccccc1 | inactive
12 | CC(C)(C)NC(=O)[C@H]1CC[C@H]2[C@@H]3CC[C@H]4NC(=O)C=C[C@]4(C)[C@H]3CC[C@]12C | inactive
13 | O=C(O)/C=C/c1ccccc1 | inactive
14 | CCCCOCCOC(=O)COc1ccc(Cl)cc1Cl | inactive
15 | CC12CCC(CC1)C(C)(C)O2 | inactive
16 | CC1(C)CC(O)CC(C)(C)N1[O] | inactive
17 | COc1cc(O)c(C(=O)c2ccccc2)cc1S(=O)(=O)O | inactive
18 | CCOC(=O)C1=NN(c2ccc(Cl)cc2Cl)C(C)(C(=O)OCC)C1 (stereo not given) | inactive
19 | CCCCC(C=O)CC (stereo not given) | inactive
20 | O=C(O[C@@H]1Cc2c(O)cc(O)cc2O[C@@H]1c1cc(O)c(O)c(O)c1)c1cc(O)c(O)c(O)c1 | inactive

Row | Compound | outcome
21 | CC(=O)CCC1=C(C)CCCC1(C)C | inactive
22 | CCCCCCCO | inactive
23 | Cc1c[nH]c(=O)[nH]c1=O | inactive
24 | COC(Cc1ccccc1)OC | inactive
25 | CC(=O)OC/C=C(/C)CCC=C(C)C | inactive
26 | O=C(O)C1CCC(C(=O)O)CC1 (stereo not given) | inactive
27 | CCC(C)c1ccccc1 (stereo not given) | inactive
28 | CC(=O)CCC=C(C)C | inactive
29 | CC(=O)CC(=O)Nc1ccccc1C | inactive
30 | C=C(C)[C@@H]1CC=C(C)CC1 | inactive
31 | CC/C=C\CCOC(=O)c1ccccc1O | inactive
32 | CCCCOCC(C)O (stereo not given) | inactive
33 | CC1=CCC(C(C)C)C=C1 (stereo not given) | inactive
34 | CC(C)OC(=O)c1ccccc1 | inactive
35 | Cn1ccnc1 | inactive
36 | CCCCCCC=O | inactive
37 | C=C[C@@]1(C)CC(=O)[C@]2(O)[C@@]3(C)[C@@H](O)CCC(C)(C)[C@@H]3[C@H](O)[C@H](OC(C)=O)[C@@]2(C)O1 | inactive
38 | COc1ccc(-c2coc3cc(O)cc(O)c3c2=O)cc1 | inactive
39 | O=C(O)CCC(=O)O | inactive
40 | CC1CCC(=O)C1=O (stereo not given) | inactive
